Bioassay records: PubChem BioAssay, Broad Institute
T cruzi growth = T. cruzi proliferation inhibition | AID 624255 | T. cruzi beta-gal in NIH3T3, GalScreen luminescence, 90 h | hit rate 5.9% among 77,000 | inhibition, % at 8.34 µM;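 active = mean inhibition above about 93%, with at least 55% of replicates each passing it, limit read from the data, passing the limit was not always enough; inconclusive = only one of those two conditions holds; inactive = neither condition holds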
C diff HTS = inhibitors of Clostridium difficile growth. growth activity, negative = inhibition, % at 16 µg/mL (by protocol). hit rate 0.25% among 86,000. Clostridium difficile clinical isolate growth, OD600, 24 h; hits give low values;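 active = mean growth activity at or below -80% and every replicate also at or below -80%; inconclusive = mean at or below -80% but some replicate above -80%; inactive = mean growth activity above -80%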;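 also: 0% = DMSO wells and -100% = levofloxacin 16 µg/mL wells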
Pf Dd2 inh = P. falciparum Dd2 growth inhibition | SYBR Green, 72 h; hits give low values | activity change, % at 10 µM | hit rate 2.3% among 94,000 | AID 1159554; in the data active = activity change below about -80%; inconclusive = no clear call, values can overlap the other calls
* marks the source's active call; other numbers are inactive results; u = inconclusive; x = no result given; ! = not confirmed by another sample. Shown are actives, neighbours in structure and some others; about 6.7% of the full set was active somewhere.

SMILES	T cruzi growth	C diff HTS	Pf Dd2 inh
COc1cccc(-c2ccc3c(c2)[C@@H]2[C@@H](CCN2Cc2ccccc2OC)[C@@H](CO)N3)c1	-2	-98*	-59
COc1ccccc1-c1ccc(C2[C@H]3CNC[C@@H]2N3S(=O)(=O)c2ccc(C)cc2)cc1 (some centres undefined)	x	49	-25
COc1cccc(S(=O)(=O)Nc2ccc3c(c2)[C@H]2C[C@H](CC(=O)NCc4cccc(F)c4)O[C@H](CO)[C@H]2O3)c1	58	-5	-32
O=C(C[C@@H]1CC[C@@H]2[C@H](COC[C@@H](O)CN2C(=O)Nc2ccc(Cl)c(Cl)c2)O1)NCc1ccc(Cl)cc1	84	-12	8
C[C@H](CO)N1C[C@H](C)[C@@H](CN(C)Cc2ccc(C(F)(F)F)cc2)OCCCC[C@H](C)Oc2ccc(NC(=O)Nc3ccc4c(c3)OCO4)cc2C1=O	80	x	21
C[C@@H]1CN([C@H](C)CO)S(=O)(=O)c2ccc(C3=CCCC3)cc2O[C@@H]1CN(C)S(=O)(=O)c1cn(C)cn1	-76	-3	-2
O=S(=O)(c1ccc(F)cc1)N1CC[C@@H]2[C@H](CO)Nc3ccc(Br)cc3[C@@H]21	61	-18	25
CC(C)C#Cc1ccc2c(c1)O[C@@H](CN(C)Cc1ccncc1)[C@H](C)CN([C@@H](C)CO)S2(=O)=O	121*	-9	-74
O=C(C[C@H]1CC[C@H]2[C@@H](COC[C@H](O)CN2Cc2ccc(Cl)cc2)O1)Nc1nccs1	81	6	-27
Fc1cccc(CN2C[C@@H]3N[C@H](C2)C3c2ccc(-c3ccccc3)cc2)c1 (some centres undefined)	x	-99*	3
C/C=C/c1ccc2c(c1)O[C@@H](CN(C)C(=O)c1ccccc1)[C@@H](C)CN([C@H](C)CO)S2(=O)=O	x	6	9
CN(C)C(=O)C[C@@H]1C=C[C@@H](NC(=O)C2CCOCC2)[C@H](CO)O1	x	4	-13
CC(C)C#Cc1ccc2c(c1)O[C@@H](CN(C)C)[C@@H](C)CN([C@H](C)CO)S2(=O)=O	x	x	-33
C[C@H]1CN([C@@H](C)CO)C(=O)Cc2cc(NC(=O)Nc3ccc(F)cc3)ccc2O[C@@H]1CN(C)Cc1ccc(Oc2ccccc2)cc1	45	37	-24
CCC(=O)N1CC2(C1)[C@@H](c1ccc(-c3cccc(OC)c3)cc1)[C@@H](CO)N2C(C)=O	x	-4	-90*
CCC(=O)N1CC2(C1)[C@H](c1ccccc1)[C@H](CO)N2Cc1cccc(Cl)c1	x	11	0
C[C@@H]1CCCCO[C@@H](CN(C)S(=O)(=O)c2cn(C)cn2)[C@H](C)CN([C@@H](C)CO)C(=O)c2cc(NC(=O)c3ccncc3)ccc2O1	-18	-5	57
CN(C)C(=O)C[C@@H]1C[C@H]2c3cc(NC(=O)Nc4ccccc4F)ccc3O[C@H]2[C@H](CO)O1	24	1	14
COc1ccc(-c2ccc3c(c2)[C@H]2[C@H](CCN2Cc2ccncc2)[C@@H](CO)N3)cc1	x	58	-82*
C[C@@H]1CN([C@@H](C)CO)S(=O)(=O)c2ccc(C#CC3(O)CCCC3)cc2O[C@H]1CN(C)C(=O)c1ccccc1	51	-9	-86*
CCCN1C[C@H](C)[C@H](OC)CN(C)C(=O)c2cc(NS(=O)(=O)c3ccccc3)ccc2OC[C@@H]1C	2	x	3
C[C@@H]1CN([C@H](C)CO)S(=O)(=O)c2ccc(-c3ccccc3F)cc2O[C@@H]1CN(C)Cc1cncnc1	25	-2	25
O=C(NCCc1ccccc1)[C@H]1[C@H](CO)[C@H]2Cn3c(cccc3=O)[C@H]2N1Cc1ccncc1	21	2	0
Cc1cc(C(=O)Nc2ccc3c(c2)C(=O)N(C)[C@@H]2CC[C@H](CC(=O)N[C@H](C)c4ccccc4)O[C@@H]2CO3)no1	39	-3	-4
CO[C@H]1CN(C)C(=O)c2cc(NC(=O)Nc3ccc(C(F)(F)F)cc3)ccc2OC[C@H](C)NC[C@H]1C	-16	x	-88*
SMILES	T cruzi growth	C diff HTS	Pf Dd2 inh
C[C@@H]1CN([C@@H](C)CO)S(=O)(=O)c2ccc(C#CCN(C)C)cc2O[C@H]1CN(C)Cc1ccccn1	u	-6	-45
CC(C)NC(=O)Nc1cccc2c1O[C@H](CN(C)Cc1ccc(-c3ccccc3)cc1)[C@H](C)CN([C@@H](C)CO)C2=O	-42	17	-85*
CN(C)CC(=O)N[C@@H]1CC[C@@H](CCNS(=O)(=O)c2ccccc2)O[C@H]1CO	x	-6	7
C[C@@H]1CN([C@H](C)CO)S(=O)(=O)c2ccc(C#Cc3ccccc3)cc2O[C@@H]1CN(C)C(=O)C1CC1	48	4	-82*
O=C(CN1CCOCC1)N[C@@H]1CC[C@@H](CCn2cc(C3CCCC3)nn2)O[C@H]1CO	x	-6	-6
CC(C)CC#Cc1ccc2c(c1)O[C@@H](CN(C)S(C)(=O)=O)[C@@H](C)CN([C@H](C)CO)S2(=O)=O	54	4	-5
COc1ccc(NC(=O)N(C)C[C@H]2OCCCC[C@H](C)Oc3ccc(NC(=O)Nc4ccc(C(F)(F)F)cc4)cc3C(=O)N([C@@H](C)CO)C[C@H]2C)cc1	78	6	-12
O=C(Cc1ccccc1)N1CC[C@H]2[C@H](CO)Nc3ccc(-c4cccc(F)c4)cc3[C@H]21	89	10	11
N#C[C@H]1[C@@H](c2ccc(C#Cc3ccc(F)cc3)cc2)[C@H](CO)N1C(=O)C1CC1	93	-15	-41
Cc1noc(C)c1NC(=O)N(C)C[C@H]1Oc2c(NC(=O)Nc3ccc(F)cc3)cccc2C(=O)N([C@@H](C)CO)C[C@@H]1C	-11	13	43
C[C@H](CO)N1C[C@H](C)[C@@H](CN(C)Cc2cccc(F)c2)Oc2ncc(C#CCN(C)C)cc2C1=O	-75	-2	-31
COc1ccccc1-c1ccc(C2[C@@H]3CN(Cc4cccc(F)c4)C[C@H]2N3)cc1 (some centres undefined)	x	-90*!	-36
COc1ccc(NC(=O)N(C)C[C@H]2Oc3c(NC(=O)Nc4ccc5c(c4)OCO5)cccc3C(=O)N([C@@H](C)CO)C[C@H]2C)cc1	-2	5	-86*
COc1cccc(CN2CC3(CCN(Cc4ccccn4)CC3)c3c([nH]c4cc(OC)ccc34)[C@H]2CO)c1	x	5	-84*
C[C@@H]1CN([C@@H](C)CO)S(=O)(=O)c2ccc(-c3ccc(C(=O)N(C)C)cc3)cc2O[C@H]1CN(C)Cc1ccc2c(c1)OCO2	x	-2	-84*
C[C@H]1CN([C@@H](C)CO)C(=O)c2cccc(NC(=O)c3nc4ccccc4s3)c2O[C@H]1CN(C)Cc1ccc(C(=O)Nc2ccccc2N)cc1	97*	x	-91*
COc1ccc(C(=O)Nc2ccc3c(c2)OC[C@@H](C)N(C(C)=O)C[C@H](C)[C@@H](OC)CN(C)C3=O)cc1	20	2	-8
C[C@H](CO)N1C[C@H](C)[C@H](CN(C)Cc2ccc(-c3ccccc3)cc2)Oc2c(NC(=O)C3CCCCC3)cccc2C1=O	58	17	-56
C[C@H]1CN([C@@H](C)CO)C(=O)c2cccc(NC(=O)CCCCCC(=O)Nc3ccccc3N)c2O[C@H]1CN(C)Cc1ccc(-c2ccccc2)cc1	x	-1	-85*
CCCNC(=O)N1CC2(C1)[C@H](c1ccccc1)[C@@H](CO)N2Cc1ccc(Cl)cc1	x	15	-42
COc1ccc(C#Cc2ccc([C@@H]3[C@H]4CN(C(=O)Nc5ccccc5F)CCCCN4[C@H]3CO)cc2)cc1	49	-9	-64
C[C@H](CO)N1C[C@H](C)[C@@H](CN(C)C(=O)NC2CCCCC2)Oc2c(NC(=O)Nc3cccc4ccccc34)cccc2C1=O	27	7	-30
O=C(N[C@@H]1CC[C@@H](CCn2cc(-c3ccccn3)nn2)O[C@@H]1CO)c1cccnc1	-32	5	-4
